# Test results: PubChem BioAssay (Tox21)
# Activity calls are given as the source filed them. Calls follow the shape of the dose curve; as a rule, active = well fitted activation curve with a large enough effect in the repeat runs; inconclusive = weak or mixed curves; inactive = flat fitted curve, though single readings scatter.
# Target: KiSS-1 receptor (Homo sapiens) (UniProt Q969F8)
# Assay: Human kisspeptin (KISS1R) small molecule agonists, calcium flux assay in KISS1R-HEK293 cells (AID 1920064)
# Settings: KISS1R-HEK293, calcium flux fluorescence, agonist; series mostly up to 76.8 µM; activation: at the top concentration
# Description: National Center for Advancing Translational Sciences [NCATS]
# Division of Preclinical Innovation [DPI]
# U.S. Environmental Protection Agency [EPA]
# National Institutes of Environmental Health Sciences [NIEHS]
# National Toxicology Program [NTP]
# U.S. Food and Drug Administration [FDA]
# Kisspeptin and its receptor KISS1R play key roles in mammalian reproduction due to their involvement in the onset of puberty and control of the hypothalamic-pituitary-gonadal axis such as regulates GnRH release from the hypothalamus. The kisspeptin/KISS1R system also plays a direct role in peripheral organs (including the ovary, testis, uterus, and placenta) and is implicated in reproductive diseases such as miscarriage and polycystic ovary syndrome (PCOS). Abnormal KISS1R activity is associated with abnormal puberty, infertility, endometriosis, and hormone-dependent tumors. The KISS1 receptor (KISS1R, also called GPR54), a G-protein-coupled receptor (GPCR), acts (through phospholipase C) to increase intracellular inositol trisphosphate and then release intracellular calcium stores. Cell-based KISS1R-HEK293 assay is using HEK293 cells that have been genetically engineered to express the human KISS1R, which activity can be measured by calcium signaling. A compound/drug can activate (agonist) KISS1R that can be monitored by levels of intracellular calcium.
# KISS1R-HEK293 cells developed by Codex Corp contain human KISS1R gene, which was stably integrated into HEK 293 cells. The compound activation can be detected by fluorescence intensity via calcium flux assay. This cell line has been used to screen the Tox21 10K compound library to identify agonists of KISS1R.
# KISS1R-Hek293 cells were dispensed at 1500 cells/4uL/well in 1536-well black wall/clear bottom plates using a multidrop dispenser. After the assay plates were incubated at a 37 C/5% CO2 incubator for 18 hours, 4 microL of Calcium Dye Solution was added to each well. The plates were incubated at 37 C for 1 hour. And then 23 nL of compounds dissolved in DMSO, positive controls, or DMSO only was transferred to the assay plate by a pin tool station. The fluorescence intensity in the plates was measured using FDSS 7000EX kinetic plate reader with a filter set of Ex/Em=480/540 for 3 min at 1 sec intervals. Each test compound was measured at 15 concentrations and in triplicates.
# % is scaled to controls: 0 for no effect and ±100 for the full control effect.
# Sequence of KiSS-1 receptor (Homo sapiens) (Q969F8 whole entry, looked up): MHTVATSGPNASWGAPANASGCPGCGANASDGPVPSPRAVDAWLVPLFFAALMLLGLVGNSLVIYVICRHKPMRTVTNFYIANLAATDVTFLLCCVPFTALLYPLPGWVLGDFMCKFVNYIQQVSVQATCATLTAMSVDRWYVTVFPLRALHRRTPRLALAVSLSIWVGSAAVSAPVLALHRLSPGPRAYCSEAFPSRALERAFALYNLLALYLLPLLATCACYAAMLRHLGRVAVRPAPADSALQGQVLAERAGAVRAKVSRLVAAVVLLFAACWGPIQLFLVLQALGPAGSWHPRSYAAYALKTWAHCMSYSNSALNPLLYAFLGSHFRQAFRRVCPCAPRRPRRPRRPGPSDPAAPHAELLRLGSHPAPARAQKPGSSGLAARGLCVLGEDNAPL
row,SMILES,activation
1,CCCCCCCCCCCCCCCCCCO,-0.217% [at 35.3 µM] (inactive)
2,O=[N+]([O-])c1ccc(CO)cc1,-4.03% (inactive)
3,COCCCCCCCCOCCC[Si](C)(O[Si](C)(C)C)O[Si](C)(C)C,0.138% (inactive)
4,Cn1c(=O)[nH]c2ncn(C)c2c1=O,-2.87% (inactive)
5,CCCCOCCOC(=O)COc1ccc(Cl)cc1Cl,0.823% (inactive)
6,CC(=O)OC(C)(C)Cc1ccccc1,-2.87% (inactive)
7,Nc1ccc(C(=O)OCCCOC(=O)c2ccc(N)cc2)cc1,1.72% (inactive)
8,COc1ccccc1OCC(O)CN1CCN(CC(=O)Nc2c(C)cccc2C)CC1 (stereo not given),-1.27% [at 35.3 µM] (inactive)
9,CC(C)C(=O)OC/C=C/c1ccccc1,0.13% (inactive)
10,O=C1C(CCS(=O)c2ccccc2)C(=O)N(c2ccccc2)N1c1ccccc1 (stereo not given),-0.512% [at 35.3 µM] (inactive)
11,C[N+](C)(C)CCOC(=O)CCC(=O)OCC[N+](C)(C)C,2.54% [at 35.3 µM] (inactive)
12,O=C(c1ccccc1)c1ccc(Cl)cc1,1.4% (inactive)
13,CN1CCOC(c2ccccc2)c2ccccc2C1 (stereo not given),0.848% [at 35.3 µM] (inactive)
14,CCCCCCCCCCn1cc[n+](CCCCCCCCCC)c1C,-2.33% (inactive)
15,Cc1cccc(C)c1NC(=O)CN1CCCC1,-1.03% [at 35.3 µM] (inactive)
16,C/C=C/C=C/COC(=O)C(C)C,5.76% (inactive)
17,C/C(=N\O)c1ccc(OCC(=O)N2CCCCC2)cc1,-1.39% [at 35.3 µM] (inactive)
18,CCCNC(C)C(=O)Nc1ccccc1C (stereo not given),-0.296% [at 35.3 µM] (inactive)
19,C=CC(=O)OCCOCCOC(=O)C=C,-1.54% (inactive)
20,CCCCc1nc(Cl)c(CO)n1Cc1ccc(-c2ccccc2-c2nn[nH]n2)cc1,-0.83% [at 35.3 µM] (inactive)

row,SMILES,activation
1,OCCN(CCO)CCN(CCO)CCO,-1.47% (inactive)
2,O=C(Nc1ccc([N+](=O)[O-])cc1)Nc1ccc([N+](=O)[O-])cc1,0.613% [at 35.3 µM] (inactive)
3,Cc1ccc(C(=O)c2ccccc2)cc1,-1.54% (inactive)
4,Cc1cc(-c2ccccc2)nnc1NCCN1CCOCC1,-0.592% [at 35.3 µM] (inactive)
5,Nc1ccc(S(=O)(=O)Nc2ccnn2-c2ccccc2)cc1,15% [at 15.8 µM] (inactive)
6,CC(C)=CCC/C(C)=C/COC=O,0.138% (inactive)
7,CCC1C(=O)OCC1Cc1cncn1C (stereo not given),0.33% [at 35.3 µM] (inactive)
8,CCCCC(CC)COC(=O)COc1ccc(Cl)cc1C (stereo not given),30.6% (inactive)
9,CN1C(=O)c2ccc([N+](=O)[O-])cc2C1=O,-4.88% (inactive)
10,Cc1ccc2cccnc2c1,0.348% (inactive)
11,CC(C)(C)NCC(O)COc1cccc2c1C[C@H](O)[C@H](O)C2 (stereo not given in full),-1.88% [at 35.3 µM] (inactive)
12,OCC(O)[C@@H](O)[C@H](O)[C@H](O)CO[C@H]1O[C@H](CO)[C@@H](O)[C@H](O)[C@H]1O (stereo not given in full),-0.173% (inactive)
13,N#CSCC(=O)O,0.248% [at 35.3 µM] (inactive)
14,CC1(C)CC(OC(=O)CCCCCCCCC(=O)OC2CC(C)(C)NC(C)(C)C2)CC(C)(C)N1,3.13% [at 15.8 µM] (inactive)
15,O=[N+]([O-])c1cc(Cl)c(Cl)c(Cl)c1Cl,3.71% (inactive)
16,CC(C(=O)O)c1ccc2c(c1)CC(=O)c1ccccc1S2 (stereo not given),-0.186% [at 35.3 µM] (inactive)
17,C[C@@H]1C[C@H]2[C@@H]3CCC4=CC(=O)C=C[C@]4(C)[C@@]3(F)[C@@H](O)C[C@]2(C)[C@H]1C(=O)CO,3.73% [at 35.3 µM] (inactive)
18,C=COCC(C)C,3% (inactive)
19,CCN(CC)c1ccc(N)cc1,-7.58% (inactive)
20,Cn1nnc2c(C(N)=O)ncn2c1=O,-1.19% [at 35.3 µM] (inactive)
